# Screening data as filed in PubChem BioAssay.
# Rows were chosen to be rich in hits. Some 1.9% of all compounds tested hit in one or more screens of this group.
# aDG glyco act: activators of alpha-DG glycosylation, primary screen, uHTS, Pro5-aDG cells, AlphaScreen | 0.22% of 360,000 active | activation, % at 10 µM | alpha-DG glycosylation AlphaScreen (IIH6); 0% Pro5, 100% B10-LARGE cell signal | AID 624168, 2012;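 active = activation of at least 8% versus controls, or a plate z-score of at least 8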;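 also: Pro5 are CHO cells carrying HIG-tagged alpha-DG that lacks glycosylation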
# EBNA-1 inh: EBNA-1 DNA-binding inhibitors, primary screen, biochemical, fluorescence polarization | inhibition, % at 14.8 µM | 0.34% of 300,000 active | AID 1950, 2009; in the data active = inhibition above about 28%
# Rev-erbA mod: modulators of Rev-erb alpha DNA binding, primary screen, biochemical, FITC-DNA, fluorescence polarization, uHTS; Nuclear receptor subfamily 1 group D member 1 (Homo sapiens), P20393; 0.79% of 370,000 active; activity, % at 10 µM; AID 1259318, 2017; Rev-erbα–FITC-DNA binding, 90 min;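 active = activity above about 14%, limit read from the data; passing the limit was not always enough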;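 also: 0% = DMSO wells with 35 nM protein and 100% = DMSO wells with 750 nM protein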
# Target sequence (P20393 whole entry, looked up): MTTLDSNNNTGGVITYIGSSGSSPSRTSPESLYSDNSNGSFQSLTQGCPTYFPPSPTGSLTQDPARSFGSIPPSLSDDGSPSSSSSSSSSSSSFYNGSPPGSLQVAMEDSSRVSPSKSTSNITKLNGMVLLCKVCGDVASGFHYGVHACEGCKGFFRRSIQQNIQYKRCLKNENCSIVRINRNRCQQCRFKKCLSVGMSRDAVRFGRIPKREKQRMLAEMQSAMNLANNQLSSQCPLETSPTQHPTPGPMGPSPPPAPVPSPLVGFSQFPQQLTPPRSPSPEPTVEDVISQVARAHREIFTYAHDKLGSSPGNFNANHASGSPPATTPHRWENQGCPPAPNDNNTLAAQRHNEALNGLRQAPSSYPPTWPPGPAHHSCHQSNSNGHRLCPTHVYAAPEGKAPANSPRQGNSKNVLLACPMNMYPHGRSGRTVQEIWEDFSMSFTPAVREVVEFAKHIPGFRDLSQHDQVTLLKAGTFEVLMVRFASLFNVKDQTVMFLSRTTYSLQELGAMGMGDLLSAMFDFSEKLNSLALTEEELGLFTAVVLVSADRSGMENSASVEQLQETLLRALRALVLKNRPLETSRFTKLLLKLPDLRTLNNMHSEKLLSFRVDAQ
# p47phox inh: p47phox/p22phox peptide binding inhibitors, primary screen, biochemical, uHTS, NADPH oxidase regulatory subunit; Neutrophil cytosol factor 1 (Homo sapiens), P14598; fluorescence polarization, 2 h; inhibition, % at 24.7 µM; 0.53% of 220,000 active; AID 1274, 2008;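 active = inhibition above about 30%, limit read from the data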;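 also: 0% = p47phox with labelled peptide and 100% = labelled peptide alone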
# PG9 Ab binder: binders of HIV-1 gp120 antibody PG9, primary screen, biochemical, TR-FRET; TR-FRET gp120-PG9 antibody binding; AID 624416, 2012; 0.43% of 360,000 active; inhibition, % at 6.7 µM; HIV-1 gp120 / PG9 antibody interaction; in the data active = inhibition above about 8.5%
# ZTA counter: counter-screen for EBNA-1 inhibitors: inhibitors of Epstein-Barr virus ZTA; 0.15% of 320,000 active; inhibition, % at 11 µM; ZTA-DNA binding, fluorescence polarization; AID 2234; P03206; in the data active = inhibition above about 33%
# PG9 binder conf: binders of anti-gp120 antibody PG9, confirmation, biochemical, TR-FRET | shares compounds with PG9 Ab binder | TR-FRET PG9 antibody binding | inhibition, % at 6.7 µM | 90% of 1,500 active | AID 651571, 2012; in the data active = inhibition above about 9%
# PGV04 counter: binders of control antibody PGV04, counter-screen for PG9 antibody binder project, biochemical, TR-FRET, distinct HIV envelope site | shares compounds with PG9 Ab binder | TR-FRET PGV04 antibody-gp120 binding | inhibition, % at 6.7 µM | 95% of 1,500 active; in the data active = inhibition above about 9.5%
# PG9 bind DR: small-molecule binders of antibody PG9, dose response, biochemical, TR-FRET, HIV-1 gp120 antibody. shares compounds with PG9 Ab binder. TR-FRET PG9 antibody-gp120 binding inhibition. IC50, µM. 95 tested, under 10 active. AID 651848, 2012; in the data active = IC50 below about 10 µM
# PGV04 DR counter: binders of control antibody PGV04, dose response, counter-screen for PG9 antibody binder project, biochemical, TR-FRET, distinct HIV envelope site | IC50, µM | shares compounds with PG9 Ab binder | TR-FRET binding to control antibody PGV04 | 20% of 95 active
# PG126 binding DR: binders of control antibody PG126, dose response, counter-screen for PG9 antibody binder project, biochemical, TR-FRET, distinct HIV envelope site. shares compounds with PG9 Ab binder. TR-FRET binding to antibody PG126, counterscreen. IC50, µM. 20% of 95 active. AID 651939, 2012
# * = called active by the depositor; i = inactive; nt = no result given. Rule as the data show it, unless noted: active = IC50 below about 9 µM; inactive = the rest.
SMILES,aDG glyco act,EBNA-1 inh,Rev-erbA mod,p47phox inh,PG9 Ab binder,ZTA counter,PG9 binder conf,PGV04 counter,others
COc1ccccc1-c1c(C(F)(F)F)oc2cc(OCC(=O)Nc3ccccc3C(F)(F)F)ccc2c1=O,0,11,2,-4,12*,12,20*,37*,
CCOc1ccccc1-c1n[nH]c(=S)o1,0,3,-3,-11,11*,7,14*,19*,
COc1ccccc1-n1cnc2sc(C)c(C)c2c1=O,0,11,2,nt,-2,10,nt,nt,
O=c1c2oc3ccccc3c2[nH]c(=S)n1-c1ccc(F)cc1,0,6,-6,-9,10*,10,12*,12*,
CCN(CCCNC(=O)CCn1c(=S)[nH]c2cc3c(cc2c1=O)OCO3)c1cccc(C)c1,0,8,-1,nt,10*,11,12*,14*,
C1=Cc2cccc(OCC3CNCCO3)c2C1 (stereo not given),nt,nt,1,nt,nt,nt,nt,nt,
Cc1nn(CCC(=O)NNC(=O)Nc2ccc(F)cc2)c(C)c1[N+](=O)[O-],nt,nt,7,nt,nt,nt,nt,nt,
O=C(CCCCCn1c(=S)[nH]c2cc3c(cc2c1=O)OCO3)NCCc1ccccc1,0,9,18,nt,20*,9,17*,24*,
CC(=O)S[C@@H]1CC2=CC(=O)CC[C@]2(C)[C@H]2CC[C@@]3(C)[C@@H](CC[C@@]34CCC(=O)O4)C12 (stereo not given in full),nt,nt,-6,nt,nt,nt,nt,nt,
COc1ccc(OC)c(S(=O)(=O)Nc2ccc(C(C)=O)cc2)c1,0,3,-2,-10,8.6*,10,21*,19*,PG9 bind DR=>67;PGV04 DR counter=>67;PG126 binding DR=>67
c1ccc(Cn2c(SC3CCCCC3)nnc2-c2cccnc2)cc1,nt,nt,-5,nt,nt,nt,nt,nt,
O=C(Nc1cc(S(=O)(=O)N2CCOCC2)ccc1N1CCCC1)c1cc2c(s1)CCCC2,nt,nt,1,nt,nt,nt,nt,nt,
CCN(c1ccc(NC(=O)COC(=O)c2cc3ccccc3oc2=O)cc1)C(C)C,0,-7,0,5,-3,-13,nt,nt,
COc1ccccc1C1C(C(=O)c2cc3ccccc3o2)=C(O)C(=O)N1c1cc(C)on1 (stereo not given),-1,1,-4,nt,10*,10,18*,32*,
O[C@H](COc1cccc(C(F)(F)F)c1)CN1CCC(C(O)(c2ccccc2)c2ccccc2)CC1,nt,nt,3,nt,nt,nt,nt,nt,
CC(OC(=O)/C(C#N)=C/c1ccc(N(C)C)cc1)C(=O)NCc1ccco1 (stereo not given),0,11,3,nt,10*,1,17*,24*,
O=c1[nH]c(SCc2ccc(Cl)cc2)nc2ccsc12,nt,-14,-6,3,-1,11,nt,nt,
CN1CCN(CCCNC(=O)c2ccc(Cn3c(=S)[nH]c4ccc(Br)cc4c3=O)cc2)CC1,0,2,-10,-9,0,1,nt,nt,
C=CCSc1ncnc2c1oc1nc3c(cc12)COC(C)(C)C3,0,9,-5,-28,1,14,nt,nt,
CCn1c(/C=C/c2cc[n+](C)cc2)nc2ccccc21,0,6,5,nt,13*,17,14*,16*,
CO/N=C(\C(=O)N[C@H]1C(=O)N2C(C(=O)OCOC(=O)C(C)(C)C)=C(/C=C\c3scnc3C)CSC12)c1csc(N)n1 (stereo not given in full),nt,nt,-11,nt,nt,nt,nt,nt,
Cc1ccc(Cn2cc(S(=O)(=O)c3ccc(Cl)cc3)c(=O)c3cc(F)ccc32)cc1,0,-2,0,-17,8.7*,-3,12*,21*,
CC(=O)NCCNc1nc2c(-c3cccc(C)c3)nnn2c2ccccc12,0,-24,1,nt,4,-3,nt,nt,
COc1cccc(CN2CCC(Oc3ccc(C(=O)N4CCCCC4)cc3)CC2)c1O,0,6,8,nt,-2,-12,nt,nt,
COc1ccc(-c2nc3c(C)cc(Br)cn3c2CC2CCCCC2)cc1OC,0,nt,3,nt,14*,nt,22*,27*,
SMILES,aDG glyco act,EBNA-1 inh,Rev-erbA mod,p47phox inh,PG9 Ab binder,ZTA counter,PG9 binder conf,PGV04 counter,others
COC(=O)C[C@H]1CC[C@H]2[C@H](COc3ccc(NC(=O)Nc4ccccc4F)cc3C(=O)N2C)O1,nt,nt,2,nt,nt,nt,nt,nt,
Cc1ccc(C2/C(=C(\O)c3ccc4c(c3)OCCO4)C(=O)C(=O)N2Cc2cccnc2)cc1 (stereo not given),0,-4,10,nt,27*,-5,38*,47*,
O=C(CN1C(=O)/C(=C2\SC(=S)N(C3CCS(=O)(=O)C3)C2=O)c2ccccc21)Nc1ccc(F)cc1 (stereo not given),0,-13,-1,26,-1,-3,nt,nt,
Cc1ccc(S(=O)(=O)N(C)Cc2cc3cc(C)ccc3[nH]c2=O)cc1,-1,-7,9,nt,17*,-1,28*,44*,
O=C(COC(=O)c1ccccc1NC(=O)c1ccco1)Nc1ccc2c(c1)OCO2,0,11,-1,-7,11*,8,9.2*,12*,
CCOC(=O)c1sc(=S)[nH]c1C,0,nt,1,nt,19*,nt,11*,9,PG9 bind DR=i;PGV04 DR counter=i;PG126 binding DR=i
NC(=O)C1CCN(Cc2nc3cc(Cl)ccc3c(=O)[nH]2)CC1,0,-2,-2,-15,1,-10,nt,nt,
COC(=O)c1cc2sc(Cl)cc2n1CC(=O)NCCC(C)C,0,15,14,3,11*,16,20*,24*,
COc1ccc(NC(=O)C(CCCCNC(=O)OC(C)(C)C)NC2(C(=O)NCCc3c[nH]c4ccccc34)CCCCC2)cc1 (stereo not given),nt,nt,-5,nt,nt,nt,nt,nt,
CCOC(=O)c1c(C)[nH]sc1=S,0,nt,5,4,17*,nt,9.3*,8,PG9 bind DR=>67;PGV04 DR counter=i;PG126 binding DR=i
COc1ccccc1NC(C)=O,0,-9,-3,2,12*,-15,6,8,
CCCCN1C(=O)N2Cc3ccccc3C2CS1(=O)=O (stereo not given),nt,nt,0,nt,nt,nt,nt,nt,
CC[C@@H](CCCCCC#N)CCC(=O)N(c1ccccc1)c1ccccc1,nt,nt,-2,nt,nt,nt,nt,nt,
COc1ccc(S(=O)(=O)N2CCCCCC2)cc1C(=O)Nc1cc(C)ccn1,0,nt,2,nt,2,9,nt,nt,
COC(=O)[C@]12C[C@H](CC(=O)NCCc3ccccc3OC)C(=O)N(Cc3cccc4ccccc34)C1=C[C@H](C1CCCC1)O[C@@H]2C,nt,nt,3,nt,nt,nt,nt,nt,
CCCCCCCCN1C(=O)[C@@H](CC(=O)N2CCCC2)C[C@@]2(C(=O)OC)C1=C[C@H](COCc1ccccc1)O[C@@H]2C,nt,nt,-10,nt,nt,nt,nt,nt,
